# Screens as filed in PubChem.
# Compounds with a hit are over-represented: about 21% of the library has one in this group of screens.
# Cycloheximide cs = Cycloheximide Counterscreen for Small Molecule Inhibitors of Shiga Toxin; cell reporter, cycloheximide protein synthesis inhibition counterscreen; max response, %; 300,000 tested, 12% active; AID 2314, 2010; in the data active = max response mostly above about 13%, no sharp cut-off; inactive = mostly below about 14%; note: read at 38.3 µM for the half of the compounds with a filed dose; 0% is about no effect
# Pf growth 48h = Primary qHTS for delayed death inhibitors of the malarial parasite plastid, 48 hour incubation; P. falciparum luciferase growth in erythrocytes, 48 h; Potency, µM (titrated, usually from 28.7 µM), for inactives: at the highest dose activity change, negative = inhibition, hits mostly inhibitors; 310,000 tested, 5.9% active; AID 504832, 2011; note: potency is the fitted concentration of half-maximal effect; % is set by controls: 0 for no effect and ±100 for the full control effect
#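 Luciferase-expressing parasites in RBCs, 2% Hct / 0.1% parasitemia final; RPMI 1640 + 0.5% Albumax; 37 C, 5% CO2, one generation; luminescence read-out, lower signal = inhibition.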
# Shiga inhibitor = A qHTS for Small Molecule Inhibitors of Shiga Toxin; inhibition, % at 38.7 µM; Vero cells, Shiga toxin protein synthesis inhibition reporter; 290,000 tested, 9.2% active; in the data active = inhibition mostly above about 28%, no sharp cut-off; inactive = mostly below about 43%; note: 0% is about no effect
# Pf growth 96h = Primary qHTS for delayed death inhibitors of the malarial parasite plastid, 96 hour incubation. P. falciparum luciferase reporter growth, 96 h. Potency, µM (doses to about 28.7 µM), without a hit: at the highest dose activity change, negative = inhibition, actives largely listed as inhibitors. 320,000 tested, 6.9% active. AID 504834, 2011; note: potency is the fitted concentration of half-maximal effect; % is set by controls: 0 for no effect and ±100 for the full control effect
#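 Two parasite generations (96 h, 37 C, 5% CO2) of compound exposure in infected erythrocytes (0.05% parasitemia, 2% hematocrit). Luciferase-reporter P. falciparum; decreased luminescence indicates inhibited growth, aimed at apicoplast-acting delayed death.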
# AMA1 RON2 block = qHTS for Inhibitors of AMA1-RON; Towards Development of Antimalarial Drug Lead: Primary Screen; Plasmodium falciparum AMA1 (3D7) - RON2 peptide interaction; AlphaScreen AMA1-biotinylated RON2 peptide binding; Potency, µM (titrated, usually from 58.2 µM), without a hit: at the top dose activity change, negative = inhibition, hits mostly inhibitors; 360,000 tested, 0.2% active;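 note: potency is the fitted concentration of half-maximal effect; 0% = vehicle wells and -100% = peptide control; nearly all actives have a fitted effect of over 45% in size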
#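 AMA1 (3D7) with his tag at 25 nM final met compounds first, then biotinylated RON2 peptide at 25 nM; detection used donor plus acceptor beads, 10 µg/mL apiece, read by AlphaScreen after 30 min at room temperature.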
# HCV inh = qHTS Assay for Inhibitors of Hepatitis C Virus (HCV) | Huh7.5.1 HCVcc-Cre infection, luciferase reporter, 44 h | Potency, µM (highest dose often 41.8 µM), for inactives: top-dose activity change, negative = inhibition, hits mostly inhibitors | 340,000 tested, 3.4% active | AID 651820, 2012; note: potency is the fitted concentration of half-maximal effect; % is set by controls: 0 for no effect and ±100 for the full control effect
#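 Antiviral activity was scored by luciferase reporter output from cells infected with HCVcc-Cre (~0.5 moi) in presence of compound, 44 h infection period, cells seeded 1,000/well 4 h prior.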
# An asterisk follows results filed as active; ? = inconclusive; . = no result shown; [ ] = another dose, or the depositor's remark. Unless noted, calls come from the whole dose curve; as a rule, active = well fitted curve in the direction sought with a large enough effect; inconclusive = small, poorly fitted or top-dose-only effect, or another doubt; inactive = no such curve, though single readings can be large; an effect the other way counts as inactive or inconclusive.
SMILES,Cycloheximide cs,Pf growth 48h,Shiga inhibitor,Pf growth 96h,AMA1 RON2 block,HCV inh
COc1ccc(Cl)cc1-c1nc(-c2ccc(NC(=O)c3ccncc3)cc2)no1,.,.,.,.,-9%,?
C=C(C)CN(CC)C(=O)CSc1ccc(S(=O)(=O)N2CCN(Cc3ccccc3)CC2)cn1,.,?,.,8.3µM*,-9%,?
COCCN1C[C@@H](CO)O[C@@H](n2cnc3c(NCc4ccco4)ncnc32)C1,.,.,.,.,8%,.
CC1SCC(=NOCc2c(Cl)cccc2Cl)CS1 (configuration not stated),12,18%,62*,-6%,0%,13%
CC(C)c1[nH]nc2c1C(c1ccco1)C(C#N)=C(N)O2 (configuration not stated),-1,4%,-8,30%,-9%,17%
COC(=O)c1sc(-c2ccc(C(C)(C)C)cc2)cc1NC(=O)CSCC(=O)O,15*,29%,94,-5%,-3%,12%
O=C(c1ccccc1)N1CCOC(O)(c2ccccc2)C1c1ccccc1 (configuration not stated),.,.,.,.,-3%,-18%
COc1cccc(-c2cc(C(=O)Nc3ccc4c(c3)OCO4)no2)c1,-3,48%,2,-14%,-9%,6%
COc1ccc(C(CNC(=O)c2ccc(C)c(S(=O)(=O)N3CCCCC3)c2)N(C)C)cc1OC (configuration not stated),-1,-22%,4,-2%,-3%,-4%
OCCOCCNc1ncnc2c1cnn2-c1ccc(Cl)cc1,-2,3.3µM*,1,.,1%,-2%
O=C(Nc1nnc(S(=O)(=O)N2CCN(c3ccc(F)cc3)CC2)s1)c1ccco1,-9,-29%,-7,4%,0%,20%
O=C(Nc1ccc(S(=O)(=O)Nc2ccc(F)cc2)cc1)c1ccc(CN2CCOCC2)cc1,1,?,2,12%,-11%,1µM*
CCOC(=O)c1c(-c2ccc(F)cc2)csc1NC(=O)CCN1C(=O)c2ccccc2C1=O,0,-5%,2,?,0%[2.32 µM],10%
COc1ccc(OC)c(NC(=O)C(C)OC(=O)c2cc3ccccc3[nH]2)c1 (configuration not stated),.,.,.,.,-2%,11µM*
O=C1OCC/C1=C\OCCCO/C=C1\CCOC1=O,-2,34%,-4,20%,-8%,18%
OCCNCc1cccc2ccccc12,3,24%,-9,-28%,9%,-11%
CCOC(=O)c1c(C)oc(=O)c(CC)c1O,.,.,.,.,4%,.
COc1ccc(OC)c2nc(-c3ccncc3)ccc12,15*,?,9,12%,4%,?
Cc1ccc(S(=O)(=O)N2CCC3(CC2)OCCN3S(=O)(=O)c2c(C)cc(C)cc2C)cc1,.,10µM*,.,?,-5%,10µM*
O=C1CC(NNC(=O)c2cccc(F)c2)C(=O)N1 (configuration not stated),11*,?,24,11%,-8%,7%
CCC1CCCCN1S(=O)(=O)c1ccc(NC(=O)C2CCCO2)cc1 (configuration not stated),-3,-16%,-11,39%,-3%,12%
CC(C)[C@H](NC(=O)c1ccccc1)C(=O)OCC(=O)c1ccccc1F,16*,315%,20,-12%,-5%,19%
Cc1cc(C)c2c(=O)n3c(nc2c1)C(Cc1ccc(O)cc1)NC(=O)c1cc2ccccc2cc1-3 (configuration not stated),.,.,.,.,-1%,.
Cc1ccc(Cn2ccc(NC(=O)c3noc4c3CCCC4)n2)cc1,11,31%,20,?,-6%,?
COc1ccc(CNC(=O)OC2CC3CC2[C@H]2CCCCN2C3=O)cc1 (some centres not stated),.,.,.,.,46%,.
SMILES,Cycloheximide cs,Pf growth 48h,Shiga inhibitor,Pf growth 96h,AMA1 RON2 block,HCV inh
COc1ccccc1NC(=O)CN1CCC(n2nnc3cc(F)ccc32)CC1,-1,?,-10,?,-3%,?
CCN(CC)CCOc1ccc(C(O)(Cc2ccc(Cl)cc2)c2ccc(C)cc2)cc1 (configuration not stated),-4,13µM*,-13,9.5µM*,.,.
CC1(C)CC(=O)C2=C(C1)OC1=C(C(=O)CC(C)(C)C1)C2c1ccc(O)cc1O,-10,12µM*,-15,10µM*,-5%,?
Cc1cc(=O)oc(C)c1C(=O)NCc1ccco1,-4,30%,14,40%,-19%,16%
O=C(CN(c1ccc(F)cc1)S(=O)(=O)c1ccc2c(c1)OCCO2)Nc1ccc2c(c1)OCO2,2,?,5,-3%,-12%,?
NS(=O)(=O)c1ccc(NC(=O)c2ccc3c(c2)CCCC3)cc1,48*,27%,45,40%,20%,-20%
CN(Cc1ccccc1)C(=O)C(C(=O)c1ccc(F)cc1)n1cc(Cl)ccc1=O (configuration not stated),41*,226%,48*,?,-2%,0%
O=C(Cn1c2c(c(-c3ccccc3Cl)cc1=O)CCC2)NCCCN1CCOCC1,-2,3%,-9,-2%,-5%,15%
Cc1ccc2occ(/C=N/NC(=O)c3ccncc3)c(=O)c2c1,-4,10%,-11,3.7µM*,126%,5%
CCN(CC)C(=O)c1cccc(-c2csc(C(O)c3cccc(Cl)c3)n2)c1 (configuration not stated),.,.,.,.,-8%,.
O=C(NCCc1nc2ccccc2[nH]1)c1cc([N+](=O)[O-])cc([N+](=O)[O-])c1,-2,4.7µM*,-4,?,-3%,-6%
O=C(NC(=S)N(Cc1ccccc1)Cc1ccccc1)C1CCCCC1,8,?,-12,?,115%,?
CCN(CC)S(=O)(=O)c1ccc(C(=O)NCC(=O)NCc2ccc3c(c2)OCO3)cc1,.,.,.,.,3%,.
COC(=O)c1ccccc1-c1ccc(/C=N/Nc2nc(N3CCCC3)nc(N3CCCC3)n2)o1,0,?,-8,?,-11%,11µM*
O=C(O)c1ccccc1OC(C(=O)Nc1cc(Cl)cc(Cl)c1)c1ccccc1 (configuration not stated),1,12µM*,19,?,7%,-15%
O=C(C[n+]1ccc(-c2cc(C(=O)Nc3cccc(C(F)(F)F)c3)c3ccccc3n2)cc1)c1cccc([N+](=O)[O-])c1,1,?,-2,3.3µM*,?,13µM*
COc1ccccc1NC(=O)CSc1nnnn1-c1ccc(F)cc1,-1,-10%,-1,?,-4%,?
COc1ccc(NC(=O)C2C3C=CC4(O3)C2C(=O)N(CCN2CCCCC2C)C4C(=O)NC2CCCCC2)cc1 (configuration not stated),-3,-3%,-7,?,-3%,?
c1ccc(-c2nc3ccccc3[nH]2)cc1,31*,103%,47*,353%,0%,-26%
c1ccc(Sc2ncnc3ccccc23)cc1,12*,?,36,?,-9%,21%
O=C(Cc1c[nH]c2ccccc12)Nc1ccc(N2CCOCC2)cc1,14,-18%,24,25%,-21%,7%
